In PubChem BioAssay (NCI):
This is part of a sample that, as a whole, favours compounds with a hit. Of some 79,000 tested, about 15% had one in any assay. Unmarked numbers belong to inactive results. Calls of active or inactive are those of the source. Rule as the data show it: active = growth inhibition above about 70%; inactive = the rest.

Tests used:
[1] = NCI Yeast Anticancer Drug Screen. Data for the rad50 strain (AID 155);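 also: 0% = growth of vehicle-only cultures of the same strain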; settings: S. cerevisiae rad50 strain growth inhibition; at 50.0 µM; hits give high values
Method in brief: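 Yeast carrying a defined DNA repair defect were exposed to test compounds, and growth was compared with vehicle-treated controls to give percent inhibition.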

[2] = NCI Yeast Anticancer Drug Screen. Data for the mec2-1 strain (AID 157); settings: S. cerevisiae mec2-1 strain, at 50.0 µM, hits give high values
Method in brief: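 Compounds were applied to mec2-1 yeast cells. Their growth was then compared with that of vehicle-treated cultures to give growth inhibition.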

[3] = NCI Yeast Anticancer Drug Screen. Data for the sgs1 mgt1 strain (AID 161);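 also: 0% = growth of cultures given vehicle only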; settings: S. cerevisiae sgs1 mgt1 strain, at 50.0 µM, hits give high values
Method in brief: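 Percent growth inhibition was derived by comparing compound-exposed mutant yeast with vehicle-exposed cultures. The strain carries alterations in DNA damage repair.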

[4] = NCI Yeast Anticancer Drug Screen. Data for the cln2 rad14 strain (AID 165);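 also: 0% = growth equal to vehicle treated cultures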; settings: S. cerevisiae cln2 rad14 strain, at 50.0 µM, hits give high values
Method in brief: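 Strain: cln2 rad14 yeast, altered in cell cycle control and DNA damage repair. Read-out: growth inhibition vs vehicle.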

[5] = NCI Yeast Anticancer Drug Screen. Data for the bub3 strain (AID 167); settings: S. cerevisiae bub3 mutant strain, at 50.0 µM, hits give high values
Method in brief: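 Compounds were applied to a genetically altered yeast strain carrying a cell-cycle control defect. Growth inhibition was scored against vehicle-treated controls.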

[6] = NCI Yeast Anticancer Drug Screen. Data for the mlh1 rad18 strain (AID 175); settings: S. cerevisiae mlh1 rad18 strain growth inhibition; at 50.0 µM; hits give high values
Method in brief: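 A repair-deficient yeast strain is exposed to test compound, and growth is scored relative to vehicle-treated controls.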

Structure (SMILES) | growth inhibition [1] | growth inhibition [2] | growth inhibition [3] | growth inhibition [4] | growth inhibition [5] | growth inhibition [6]
CN1CCCCCC1 | -8.05% | -8.45% | 5.95% | -4.95% | -10.9% | -0.85%
COc1cc(C=O)c(-c2cc(OC)c(OC)cc2C=O)cc1OC | 5.9% | -6.65% | -8.8% | 0.2% | -12.4% | -2.15%
C[CH2][Sn]([CH2]C)([N](c1ccccn1)c1ccccn1)[N](c1ccccn1)c1ccccn1 | -1.75% | -2.25% | -26.2% | 4.3% | -0.6% | -25.1%
COc1cc(OC)cc(C2OC(N)=C(O)C2=O)c1 (stereo unspecified) | 9.65% | 4.25% | 13% | 14.9% | 2.35% | 19.3%
O=C(c1ccccc1)c1ccc2c(c1)-c1ccccc1-2 | 7.3% | -7% | 15.1% | -21.1% | 12.8% | 12.8%
O=C(OCN1C(=O)C2C3C=CC(C2C1=O)C1C2C(=O)N(COC(=O)C4CCCN4)C(=O)C2C31)C1CCCN1 (stereo unspecified) | 5% | -15.6% | -36.6% | 2.95% | -42.8% | -10.1%
O=C(O)CNC(=O)c1cccc(Cl)c1 | 12.4% | 12.3% | 14.7% | 13.3% | 16.9% | 14.6%
NC(CSc1nc2ccccn2c1[N+](=O)[O-])C(=O)O (stereo unspecified) | -26.1% | -40.8% | -30.1% | 5.25% | 8.25% | -18%
Cc1cc(C)c2[nH]c(=O)c(Br)c(C)c2c1 | 29.8% | 11.8% | 34.2% | 22.1% | 3.85% | 19.4%
NC(=O)CCCCCCCC(=O)O | -0.9% | -5.7% | -13.4% | 1.45% | -10.6% | -22.9%
C/C(=C\C(N)=O)C(C)(C)C | 4.15% | -2.25% | 9.35% | 10.3% | 21.9% | -41.1%
CC(C)=C1CCC(CN2CCOCC2)C1=O (stereo unspecified) | 25.2% | 16.4% | 23.1% | 19.6% | -2.6% | 87% (active)
CC(=O)Nc1ccc2c(c1)Cc1cccc(O)c1-2 | 0.65% | -7.15% | 15.9% | -29.9% | 1.75% | 10.1%
Nc1ccc(/C=C/c2ccc(N)cc2)cc1 | 9.05% | -0.95% | -1.4% | -1.25% | 8.9% | 5.05%
O=C1/C(=C/c2ccc(O)c(CN3CCCCC3)c2)CCC/C1=C\c1ccc(O)c(CN2CCCCC2)c1 | -0.8% | 23.9% | 1.75% | -8% | -1.9% | 19.4%
Cc1nnc(Nc2ccc(Cl)c(Cl)c2)s1 | -6.95% | -20% | 26.8% | 12.3% | 11.3% | 4.75%
Cc1ccc2cc(N)ccc2c1 | -2.9% | 8.05% | 2.9% | -9.85% | 20.1% | 23.1%
O=C(O)/C(Br)=C(\Br)c1ccccc1 | 23.9% | 15.8% | 14.6% | 14.4% | 1.55% | 12.5%
COc1cc(OC)c(C2c3cc4c(cc3OC(C)(N3CCCC3)C2C)OCO4)c(OC)c1 (stereo unspecified) | 4.5% | 14.6% | 5.25% | -8.65% | 9.45% | 20.3%
CCCCCCC1(/C=C\c2ccccc2Cl)OCCO1 | 37.6% | 31.5% | 37.5% | -9.6% | 16.9% | 23.3%
Cc1ccccc1I | -15.2% | -32.3% | -3.2% | 9% | 0.5% | 9.2%

Structure (SMILES) | growth inhibition [1] | growth inhibition [2] | growth inhibition [3] | growth inhibition [4] | growth inhibition [5] | growth inhibition [6]
CC(C)C(C)(C(N)=O)C(C)C | 14.3% | 17.4% | 10.2% | 17.9% | -1.25% | -1.4%
CC(=O)Oc1cc(Cl)c(Cl)cc1Cl | 19.9% | 29.9% | -5.65% | -30.4% | -16.4% | -2.1%
O=C(O)c1ccccc1[N+](=O)[O-] | -4.1% | 10.1% | -9.5% | 1.3% | -4.3% | 10.8%
Cc1cc(C)c(N)cc1C | 3.9% | 13% | -20.4% | -43.5% | -2.2% | -2.5%
C=CC[n+]1cccc(Oc2ccc([N+](=O)[O-])cc2[N+](=O)[O-])c1 | 73.7% (active) | 12.4% | 63.5% | 31.3% | 18.1% | 54.7%
COc1ccc(C(=O)c2cccc(C(=O)c3ccc(OC)cc3)c2)cc1 | -13.1% | -19.4% | -3.5% | -0.9% | -13.5% | -4.15%
CC1=CC(=O)C(=Ic2ccccc2)C(=O)O1 | 11.2% | -8.25% | 4.6% | 9.65% | -3.85% | 14.6%
O=CC(=C\c1cccs1)/C(C=O)=C\c1cccs1 | 99.3% (active) | 99.5% (active) | 99.5% (active) | 99.1% (active) | 99.4% (active) | 88.5% (active)
CC1(C)CNC[C@](C)(OCCCO[C@@]2(C)CNCC(C)(C)NC2=O)C(=O)N1 | -11.4% | -33.5% | -21.2% | 25.6% | 3.95% | -9.45%
COC(=O)N/N=C/c1ccc(C)cc1 | -4.1% | -8.05% | -10% | -37.9% | -3.9% | -4.1%
Cc1sc2nc3n(c(=O)c2c1C)N=CN(c1ccccc1)C3 | 3% | 4% | 2.1% | -12.8% | -3.5% | -16.7%
Cc1cccnc1Nc1ncccc1C | 13.8% | -18.8% | 10.9% | 14.3% | 8.3% | 10.8%
CCN(CC)c1c(C)c(-c2ccccc2)oc(=O)c1Cl | 0.3% | -1.05% | 3.7% | 11.1% | 6.85% | 6.95%
Cc1ccc(C)c(NC(=O)C(=O)C2C(=O)C3=C(CC2(C)C)Nc2ccccc2S3)c1 (stereo unspecified) | -21.2% | -20.2% | -14.1% | -21.5% | -28.4% | -33%
NC(=O)OCC(COc1ccc(Cl)cc1)OC(=O)c1cc([N+](=O)[O-])cc([N+](=O)[O-])c1 (stereo unspecified) | 29.2% | 23.9% | 20.4% | 17.6% | 14.3% | 8.75%
Cc1ccc(/C=C/C(=O)c2c([O-])on[n+]2-c2ccccc2)cc1 | 2.6% | -7.85% | 21.9% | 14.9% | 5% | -4.8%
Cn1cnc2ncnc(Nc3ccc(Cl)cc3)c21 | 5.25% | -16% | 4% | -24.2% | 10% | -6.1%
COc1cc(C=C2C(=O)OC(C)(C)OC2=O)cc(OC)c1OC | 3.45% | -22.1% | -11.3% | 24.3% | -21.5% | 9.05%
CN(C)c1ccc(N=O)c(O)c1 | -3.35% | -6.45% | -63% | 13.6% | -15.8% | 3%
CNNCCCC(=O)NC(C)C | -5.7% | 6.65% | 9.25% | 2.75% | 7.8% | 7.85%
